Test results reported in PubChem BioAssay (NCI).
The panel holds about 83,000 compounds, 20% with a hit somewhere; the sample as a whole holds those more often.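 Method: cells in 96-well plates; compound added at one concentration; 48 h incubation; percent growth measured; values under 10 scored active.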 A number with no mark means an inactive call. Calls of active or inactive are those of the source.

Legend:
Test in all cases: NCI-60 one-dose screen, 48 h (100 = growth as untreated, 0 = no growth, -100 = all killed)
Conditions in all cases: 10 µM unless noted
[1] = test system: T-47D breast
[2] = test system: BT-549 breast
[3] = test system: MDA-MB-435 melanoma
[4] = test system: SW-620 colon
[5] = test system: MCF7 breast
[6] = test system: HCT-116 colon
[7] = test system: HCC-2998 colon
[8] = test system: KM12 colon
[9] = test system: MDA-MB-468 breast

Row | Compound | growth [1] | growth [2] | growth [3] | growth [4] | growth [5] | growth [6] | growth [7] | growth [8] | growth [9]
1 | CN(C)CCOc1ccc(C(=O)C2[C@H](c3ccc(Cl)cc3)[C@@H](c3ccccc3)NC23C(=O)Nc2ccc(Cl)cc23)cc1 (stereo partly specified) | -81.7% (active) | -97.6% (active) | -96.2% (active) | -87.2% (active) | -81.5% (active) | -91% (active) | -91.8% (active) | -67.1% (active) | -92.3% (active)
2 | O=C1/C(=C/c2cnc(-c3ccccc3)s2)SC(=S)N1Cc1ccc2c(c1)OCO2 | 47.4% | 69.2% | 94.5% | 102% | 59.3% | 69.4% | 102% | 99.7% | 43.2%
3 | O=C(NNC(=O)c1ccc(OCc2nc3ccc(Cl)cc3[nH]2)cc1)Nc1ccc(Cl)c(C(F)(F)F)c1 | 16.4% | 64.7% | 51.4% | 65% | 49.5% | 4.53% (active) | 73.9% | 49.1% | –
4 | COc1cc(CNC(=O)C[C@H](C)CCC=C(C)C)ccc1OCc1cn(-c2ccccc2F)nn1 | 60.6% | 71% | 100% | 92.7% | 66.9% | 60.2% | 101% | 99.3% | 57.7%
5 | N#CC1=C(c2cccs2)Nc2c(c(-c3ccccc3)nn2-c2ccccc2)C12C(=O)Nc1ccccc12 (stereo unspecified) | 17.3% | -41.8% (active) | 28.3% | 8.74% (active) | 31.4% | 5.53% (active) | 38.1% | 9.03% (active) | -9.71% (active)
6 | c1n[nH]cc1-c1nc2ccc3[nH]ncc3c2c2c1CC1(CC2)COC1 | 26.8% | -7.9% (active) | 30.7% | 8.89% (active) | 62.4% | 15.4% | 60.4% | 56.7% | -24.5% (active)
7 | N#Cc1cc(-c2ccc3ncnc(N4CCc5cc(F)c(Cl)cc54)c3c2)cnc1N | 25.8% | 9.67% (active) | 39.2% | 25.2% | 4.81% (active) | 33.2% | 50.1% | 67.2% | –
8 | FC(F)(F)c1cc2c(Cl)ncnc2n1CCC1CCOCC1 | 66.6% | -41.1% (active) | -29.6% (active) | 35% | 34.7% | -53.5% (active) | -90.6% (active) | 64.3% | -82.9% (active)
9 | COc1sc(/C=N/NC(=O)c2[nH]c3ccc(Br)cc3c2-c2ccccc2)cc1Br | 62% | -29.1% (active) | -26.5% (active) | 6.77% (active) | 4.42% (active) | -5.78% (active) | 8.54% (active) | 2.33% (active) | -14.5% (active)
10 | O=C(Nc1ccc(-c2ccc3c(c2)NC(=O)/C3=C\c2ccc[nH]2)cc1)Nc1cccc(Cl)c1 | -1.23% (active) | -1.48% (active) | 10.1% | 13.9% | -9.34% (active) | 2.08% (active) | -24.2% (active) | -22.3% (active) | –
11 | CC(C)(C)OC(=O)N1CCC2(CC1)Oc1ccccc1[C@H]1CC(c3ccc(Br)cc3)=NN12 | 37.1% | 78.5% | 81.6% | 83% | 59.9% | 74.1% | 85.6% | 49.9% | 67.7%
12 | C/C(=N/O)c1ccc(NC(=O)CSc2nnc(-c3ccc4nc(-c5ccc(Cl)cc5)[nH]c4c3)o2)cc1 | 97.8% | -8.14% (active) | 18.3% | 67.4% | 55.3% | 69% | 128% | 36.4% | 122%
13 | COc1ccc(-c2nc3ccc(-c4nnc(SCc5ccccc5)o4)cc3[nH]2)cc1 | -41.9% (active) | -54% (active) | -29.5% (active) | 7.51% (active) | -20.2% (active) | -60.5% (active) | 25.4% | 16.5% | -23.8% (active)
14 | c1n[nH]cc1-c1nc2ccc3cn[nH]c3c2c2c1CCCC2 | 74.7% | 97.1% | 94.8% | 109% | 78.7% | 89.5% | 104% | 96.4% | –
15 | Cc1ccc(C(=O)Nc2cc(-c3ccncc3)cc(C(F)(F)F)c2)cc1C#Cc1cnc2cccnn12 | 81.6% | 86.8% | 33.9% | 30.7% | 45.9% | 23.4% | 63.5% | 36.2% | 92.7%
